Data published in PubChem BioAssay (Tox21).
Calls of active or inactive are those of the source. Calls follow the shape of the dose curve; as a rule, active = well fitted curve in the direction sought with a large enough effect in the repeat runs; inconclusive = weak or mixed curves; inactive = flat fitted curve, though single readings scatter.

Assay: qHTS assay to test for compound auto fluorescence at 460 nm (blue) in HEK293 cells (AID 720678)
Details: blue autofluorescence 405/460 nm; series mostly up to 91.3 µM; fluorescence, % of triamterene: at the top concentration
Source text: National Center for Advancing Translational Sciences [NCATS]
NIH Chemical Genomics Center [NCGC]
U.S. Environmental Protection Agency [EPA]
National Institutes of Environmental Health Sciences [NIEHS]
National Toxicology Program [NTP]
U.S. Food and Drug Administration [FDA]
Compound auto fluorescence often interferes with screening of the compound library against various biological targets and signaling pathways. Some of these compounds may have fluorophoric properties. Such properties may interfere with the assay outputs resulting in false positives and/or negatives. To decrease such complications and ensure the compound activities are relevant in terms of biological response, the Tox21 10K compound library was screened for auto fluorescence.
From the fluorophores used as reporter signals in our screening assays, the auto fluorescence equivalencies of compounds against three fluorophores have been evaluated: Triamterene, Fluorescein and Rose Bengal sodium for blue, green and red fluorescence, respectively. The fluorescence intensities were measured using Excitation/Emission wavelengths at 405/460nm, 485/535nm and 540/590nm for blue, green and red labels, respectively. This assay includes the blue fluorescence data.
Tox21 Assay Protocol Summary:
2,000 HEK293 cells in 5 uL of culture medium containing 10% dialyzed FBS per well were dispensed into black wall/clear bottom 1536-well plates using a Multidrop Combi Dispenser (Thermo Scientific). The assay plates were incubated for 4-5 hr at 37C to allow cell attachment to the well bottom, followed by the transfer of 23 nL compound or DMSO vehicle by a pintool work station (Kalypsys, San Diego, CA). After the assay plates were incubated overnight at 37C and 5% CO2, fluorescence intensities in the assay plates were measured by an Envision (PerkinElmer, Shelton, CT) plate reader using three labels for measuring blue, green and red fluorescence at […] 460, 535 and 590nm respectively.
% is scaled to controls: 0 for no effect and ±100 for the full control effect.

Structure (SMILES) | fluorescence, % of triamterene | Potency
CNc1ccccc1 | -0.246% (inactive) | –
COc1ccc(C(=O)c2ccc(C)cc2)c(O)c1 | – | inactive
CC(CN=Cc1ccccc1O)N=Cc1ccccc1O (stereo not given) | 0.167% (inactive) | –
CC(C)(C)NCC(O)COc1ccc(NC(=O)NC2CCCCC2)cc1 (stereo not given) | -0.0173% [at 46 µM] (inactive) | –
CC(C)NC(=O)c1ccccc1N | 0.131% (inactive) | –
CC(C)CC(C)(C)C | -0.132% [at 95.7 µM] (inactive) | –
O=c1[nH][nH]c2ccccc12 | 1.07% [at 95.7 µM] (inactive) | –
NC(=O)c1cc[n+](CC2=C(C(=O)[O-])N3C(=O)[C@@H](NC(=O)Cc4cccs4)[C@H]3SC2)cc1 | 0.803% [at 18.6 µM] (inactive) | –
O=C(NC1CCN(CCc2c[nH]c3ccccc23)CC1)c1ccccc1 | 0.0817% [at 46 µM] (inactive) | –
CCCC(=O)OCCC(C)C | -0.0297% (inactive) | –
C[C@@H](O)[C@H]1C(=O)N2C(C(=O)O)=C(S[C@@H]3CN[C@H](CNS(N)(=O)=O)C3)[C@H](C)[C@H]12 | 1.02% [at 46 µM] (inactive) | –
C/C=C1\[C@H]2C=C(C)C[C@]1(N)c1ccc(=O)[nH]c1C2 | -0.0286% [at 46 µM] (inactive) | –
C/C(=C(\CCO)SS/C(CCO)=C(\C)N(C=O)Cc1cnc(C)nc1N)N(C=O)Cc1cnc(C)nc1N | -0.105% [at 46 µM] (inactive) | –
CC(=O)Oc1cccc2c1C(=O)c1c(OC(C)=O)cc(C(=O)O)cc1C2=O | -0.267% [at 46 µM] (inactive) | –
CC(C(=O)O)c1ccc2c(c1)Cc1cccnc1O2 (stereo not given) | 0.0689% [at 46 µM] (inactive) | –
CCC(=O)O[C@@H]1C[C@H]2CC[C@]1(C)C2(C)C | -0.103% (inactive) | –
CC(C)=CCCC(C)C=O (stereo not given) | -0.308% (inactive) | –
COc1ccc(CN(CCN(C)C)c2ncccn2)cc1 | 0.116% [at 46 µM] (inactive) | –
CC(C)=CCC/C(C)=C/C=N/O | 0.289% (inactive) | –
C=C(C)C(=O)OCCCCCCCCCCOC(=O)C(=C)C | 0.0101% (inactive) | –

Structure (SMILES) | fluorescence, % of triamterene | Potency
C/C(=C\C(C)CC(C)CC(C)C)C1CC(=O)OC1=O (stereo not given) | 0.187% (inactive) | –
N#Cc1ccc(CC(=O)c2cccc(C(F)(F)F)c2)cc1 | -0.0031% (inactive) | –
CCCCCCCCCCCC(=O)OCC | -0.208% (inactive) | –
NC(=O)c1ccccc1C(N)=O | 0.0279% (inactive) | –
CC(C)Cc1nccs1 | -0.0614% [at 95.7 µM] (inactive) | –
CC(=O)CC/C=C(\C)CC/C=C(\C)CC/C=C(\C)CCC=C(C)C | 0.0256% [at 46 µM] (inactive) | –
COC(=O)c1cc(Cl)ccc1[N+](=O)[O-] | 0.124% (inactive) | –
CCCCCCCCS | 0.0285% [at 95.7 µM] (inactive) | –
CCCCCCOC(=O)c1ccccc1 | 0.25% (inactive) | –
Nc1cccc2c(=O)[nH][nH]c(=O)c12 | 0.309% (inactive) | –
COc1ccc(C(=O)Nc2ccccc2)cc1[N+](=O)[O-] | 0.267% (inactive) | –
CCCC(=O)OCc1ccccc1 | 0.226% (inactive) | –
CCCC1CCCC(=O)O1 (stereo not given) | -0.0369% (inactive) | –
Cc1ccc2c(Cl)cc(Cl)c(O)c2n1 | 2.16% [at 46 µM] (inactive) | –
OCC(O)c1ccccc1 (stereo not given) | 0.119% (inactive) | –
O=C(OCCCCCOC(=O)c1ccccc1)c1ccccc1 | -0.199% (inactive) | –
CC(COc1ccccc1)NC(C)C(O)c1ccc(O)cc1 (stereo not given) | -0.0294% [at 18.6 µM] (inactive) | –
COc1cc(C)c(Cc2cnc(N)nc2N)cc1OC | -0.0992% [at 46 µM] (inactive) | –
C=CCCC | -0.345% [at 95.7 µM] (inactive) | –
c1ccc(-c2ccc(-c3ccccc3)cc2)cc1 | -0.0124% [at 18.6 µM] (inactive) | –
